Data on 66 compounds can be found in ChEMBL document CHEMBL3988442, “University of Dundee, Small-Polar-MMV Screening Library” (2021).

Molecules are shown by their SMILES. Hit rate of the full screen: of about 48,000 compounds, about 13,000 (27%) showed an effect of 50% or more. Some of the results follow.

The assay has as its system Wolbachia pipientis. The assay can be described thus: Anti-Wolbachia Cell-Based Screen. It counts as functional. Further details: scale not given: in the data most compounds retested in dose-response had high values. To be noted: 5 µM.
With `O=C(Nc1ccccc1F)N1CCN(Cc2noc(C3CC3)n2)CC1`, the “Percent Effect” value came out at 0.2085%.
In the case of `CNC(=O)NC(=O)CCN1CCOC(c2ccc(Br)cc2)C1` (stereo unspecified) it was 0.8414%.
The figure for `Cc1ccsc1C(=O)N1CC2CC1(C(=O)NCc1ccco1)C2` is -21.25%.
As to `Cc1noc(C)c1CN(C)C(=O)C1(NS(C)(=O)=O)CCCCC1`, the “Percent Effect” value turned out to be -10.96%.
The figure for `CNC(=O)COc1nc(C(C)(C)C)no1` is -5.111%.
The figure for `CCn1cc(NC(=O)NCC(O)COc2cccc(F)c2)cn1` (stereo unspecified) is -10.6%; for `Cc1cc(C2CCCN(CCS(=O)(=O)c3ccccc3)C2)n[nH]1` (stereo unspecified) it is 111.9%.
The figure for `O=C(NC1CC1)c1cnc(-c2noc3cc(N4CCCCC4)ccc23)s1` is -8.879%; for `CCOCC(=O)N1CCC(c2nccn2CC2CC2)CC1` it is 4.34%.
Consider `C=C(C)COCCNC(=O)C1CCCN1C(C)=O` (stereo unspecified), for which the “Percent Effect” value is 4.711%.
Regarding `Cc1cnc(N2CCC3(CC2)CC(N(C)Cc2ccncc2)C3)nc1.O=C(O)C(F)(F)F.O=C(O)C(F)(F)F`, the “Percent Effect” value was -8.3%.
The figure for `Cc1ccc2c(c1)[C@@H](CC(=O)N(C)C)CCO2` is 103.2%; for `CC(=O)N(Cc1c(F)cccc1F)C1CCCC1` it is -1.576%.
In the case of `CN(Cc1ccccc1F)C(=O)CS(=O)(=O)Cc1ccc(Cl)c(Cl)c1` it was 6.215%; in that of `O=C(NC[C@H]1OC[C@@H](NC2COC2)[C@@H]1O)c1ccccc1`, -18.77%.
In the case of `Fc1ccc(CN2CCC(c3noc(-c4cnccn4)n3)CC2)cc1F`, the “Percent Effect” value stood at 155.5%.
The figure for `COCCN1CC2(CCCN(c3ncnc4[nH]cnc34)C2)CCC1=O` (stereo unspecified) is 2.898%; for `CCN(C)C(=O)c1cnc(-c2noc3cc(N4CCCCC4)ccc23)s1` it is -13.96%; for `COc1ccccc1CNC(=O)N1CCCC(CO)C1` (stereo unspecified) it is 3.322%.
Consider `Cc1noc(C)c1CN1Cc2cn(C)nc2C(COCC2CC2)C1.O=C(O)C(F)(F)F.O=C(O)C(F)(F)F` (stereo unspecified), for which the “Percent Effect” value came out at 0.03565%.
In the case of `O=C(CCNc1ccc(Cl)cn1)NCc1ccncc1` it was -15.58%; in that of `Cc1cnn(CCCn2c(C)cc(C(F)(F)F)cc2=O)c1`, -18.2%; in that of `Cc1cccc(CNCC2COC3(CCCC3)O2)c1C` (stereo unspecified), -2.633%.
The figure for `CC(C)c1nc(C2CCCN2CCNS(C)(=O)=O)no1` (stereo unspecified) is 98.61%.
The figure for `CN(Cc1nnc(C2CC2)n1C)C1CCN(Cc2nccn2C)C1` (stereo unspecified) is 117.3%; for `O=C(O)[C@@H]1CN(C2CCCCC2)C[C@H]1C1CC1` it is 8.818%; for `C=C(C)COc1ccccc1CNC(CC)c1ccnn1C` (stereo unspecified) it is -26.14%.
Regarding `Cc1ccc(C(=O)N2CCN(S(C)(=O)=O)CC2)cc1N1CCNC1=O`, the “Percent Effect” value is listed as 0.6513%.
The figure for `O=C(c1cc(CC2(NC3CCCCC3)COC2)no1)N1CCCCC1` is 6.649%; for `O=C(NCc1ccccc1)N1CCC2(CC(=O)N(c3ccccc3)C2)C1` (stereo unspecified) it is 115.5%; for `CSCCC(NC(N)=O)C(=O)NCc1cnn(-c2ccccc2)c1` (stereo unspecified) it is -24.8%.
The figure for `Fc1ccc(CN2CCC3(CCN(Cc4nccs4)CC3)C2)cc1.O=C(O)C(F)(F)F.O=C(O)C(F)(F)F` is -8.456%.
The figure for `COCC(C)N1CCc2onc(-c3ccc(F)c(F)c3)c2C1` (stereo unspecified) is -3.283%.
Regarding `O=C(CCc1nc2ccccc2[nH]1)NC1CCOC2(CCOCC2)C1` (stereo unspecified), the “Percent Effect” value is on record as 103.6%.
The figure for `Cc1noc([C@@]23CCO[C@@H]2CCN(C(=O)c2cc(C)on2)C3)n1` is 4.569%; for `Cn1cc(C(=O)NC[C@@H]2OC[C@H]3CN(S(C)(=O)=O)CC[C@H]32)cn1` it is -9.663%.
In the case of `Cc1ccc(C)c(OCC(O)CN(C)CC(=O)Nc2cc(C)on2)c1` (stereo unspecified) it was 16.51%; in that of `CC(c1nc(C2CC2)no1)N(C)Cc1ccc(C#N)cc1` (stereo unspecified), 15.66%; in that of `O=C(CCOc1ccc(Br)cc1)N1CCN(c2cnccn2)CC1`, 108.9%.
The figure for `COCCN1CCC(CN(CC2CCCO2)C(=O)COC)CC1` (stereo unspecified) is -4.712%; for `CSc1[nH]nc(NC(=O)c2cccnc2)c1C#N` it is 127.6%; for `Cc1ccc(NC2CCN(C(=O)c3ccc(Cl)o3)CC2)nn1` it is -2.526%.
In the case of `Cc1cc(CNc2ccc3nc(C4CC4)sc3c2)no1`, the “Percent Effect” value came to -18.62%.
In the case of `CSCCC(=O)N1CCC(Oc2cc(C)ccc2F)(C(=O)O)CC1` it was 3.058%; in that of `Cc1cc(C)c2nc(CN3CCC(C#N)CC3)cc(O)c2c1`, -6.492%.
Regarding `Cc1ccc(N2CC[C@H]3OCC[C@@]3(C(=O)NCC3CC3)C2)nn1`, the “Percent Effect” value is 112.3%.
In the case of `COc1ccc(Oc2ncccc2NC(=O)N2CC[C@H](O)C2)cc1` it was 8.282%.
In the case of `CCN(CC)CCN(C)c1nc(-c2ccc(Cl)cc2)nc2c1CNC2` it was -44.78%; in that of `Cc1cnn(CC2CN(Cc3nc4cccnc4[nH]3)CCO2)c1` (stereo unspecified), 117.2%.
The figure for `CCN1CCN(C(=O)c2nc(C)n(-c3ccccc3Cl)n2)CC1` is 7.919%.
In the case of `CC(=O)N1CCC2(CC1)CN(C(=O)c1cccc3[nH]ccc13)C2`, the “Percent Effect” value came to 7.707%.
In the case of `CN1CC[C@]2(CN(CC3CCOCC3)C[C@H]2c2ccccc2)C1=O.O=C(O)C(F)(F)F` it was 123.3%; in that of `O=C(CCc1ccccc1Br)NCC(=O)NCc1ccccc1`, 2.467%; in that of `Cc1ccc(CN2CCc3nnc(COCCN(C)C)n3CC2)o1.O=C(O)C(F)(F)F.O=C(O)C(F)(F)F`, 95.05%.
In the case of `O=C(c1cc(Cl)c2c(c1)OCO2)N1CCN(c2nccs2)CC1` it was -12.71%; in that of `COc1ccc([C@@H]2CN(c3cnccn3)C[C@H]2N(C)C)cc1`, 6.916%.
In the case of `CC(C)(C)c1cc(NC(=O)CN(Cc2cccs2)Cc2cccs2)on1` it was 32.93%; in that of `O=C(Nc1nnn[nH]1)c1ccc(-n2cccc2)c(F)c1`, -12.4%; in that of `Cc1cc(-c2nnn(CCNS(C)(=O)=O)n2)ccc1F`, -4.563%.
On to `COc1ccc(Cn2c(C3CCNCC3)cc3cccnc32)cc1.Cl`, for which the “Percent Effect” value is 109.4%.
For `Cc1noc(C)c1C(C)C(=O)N1CCCN(C)c2ccc(Cl)cc21` (stereo unspecified), the “Percent Effect” value came out at 111.8%.
In the case of `NC(=O)CS(=O)(=O)Cc1ccc(OCc2ccc(F)cc2)cc1` it was -22.33%; in that of `CN1CCC(N(Cc2ccccc2F)C(=O)NCc2ccncc2)CC1`, 10.43%; in that of `O=C(O)C(F)(F)F.c1cnc(N2CCO[C@H]3[C@H](OCC4CCOCC4)CC[C@@H]32)nc1`, 109.2%.
The figure for `Cn1cc(NS(=O)(=O)c2ccc(OC(F)(F)F)cc2)ccc1=O` is -16.2%; for `CC(C)Oc1cccc(C(O)CNC(=O)CCc2ccncc2)c1` (stereo unspecified) it is -6.251%.
